Test results taken from PubChem BioAssay AID372 (MTDP, 2006).
In all, about 100,000 compounds went through this assay and about 770 (0.77%) were called active. This excerpt belongs to a sample that is enriched for actives. Unmarked numbers belong to inactive results. No stated cut-off is given here; in the data, active means inhibition above about 50%; inactive means the rest.

These molecules were tested against Gag-Pol polyprotein (Human immunodeficiency virus type 1 group M subtype B (isolate HXB2)) (UniProt P04585) (assay: RNase H inhibition, HIV 1 Gag Pol polyprotein, FRET biochemical assay, screening (AID 372)). Settings: HIV-1 RT RNase H, FRET RNA/DNA substrate fluorescence; at 10 µM; stronger effect = higher value.
With Cc1c(Cc2ccccc2)c(=O)oc2c(C)c(OS(C)(=O)=O)ccc12 the inhibition was 0%. For O=C(/C=C/c1ccc(-c2ccc(Cl)cc2)o1)c1ccccc1, the inhibition was 20%. Work on COc1cc(/C=C/C(=O)c2c(-c3ccccc3)c3cc(Br)ccc3[nH]c2=O)cc(OC)c1OC yielded an inhibition of 0%. With O=C(NN1CCOCC1)c1ccc(Br)cc1 the inhibition was 2%. O=C1CC(c2ccccc2)CC(O)=C1C=NCCN1CCNCC1 (centres undefined) showed an inhibition of 0%. With O=C(Nc1ccc2ccccc2c1)C1CCCCC1 the inhibition was 2%. In the case of O=C(N/N=C/c1sc2ccccc2c1Cl)c1ccncc1, the inhibition was 16%. With O=C(/C=C/c1ccccc1)N1CCN(c2ccccc2)CC1 the inhibition was 0%. O=C1NC(=S)NC(=O)C1=Cc1cccn1-c1ccc(Cl)cc1 was tested, and the inhibition was 11%. In the case of O=[N+]([O-])c1ccc(N/N=C/c2cc([N+](=O)[O-])ccc2O)cc1, the inhibition was 10%. O=C1NC(=O)N(c2ccccc2)C(=O)/C1=C\c1cccc(OCc2ccc(F)cc2)c1 was tested, and the inhibition was 9%. O=C(COc1ccc(Br)cc1)Nc1ccc(F)cc1F showed an inhibition of 0%. Work on C=CCN1C(=O)/C(=C\c2ccc(-c3ccc([N+](=O)[O-])cc3)o2)SC1=S yielded an inhibition of 4%. In the case of COc1cc(/C=C2/C(=O)NC(=O)N(Cc3ccco3)C2=O)ccc1OCC(N)=O, the inhibition was 0%. In the case of Cc1cc(-c2ccc(/C=C3/C(=O)NC(=O)N(Cc4ccco4)C3=O)o2)ccc1Br, the inhibition was 58% (active). In the case of COc1ccc(-c2csc(/C(C#N)=C/c3ccc(O)cc3)n2)cc1OC, the inhibition was 24%. For Cc1ccc(OCC2CNC(=O)O2)cc1 (centres undefined), the inhibition was 10%. With C[n+]1ccc(C(=O)N/N=C/c2ccc(Cl)cc2Cl)cc1 the inhibition was 0%. With CCCOc1cccc(/C=C2\N=C(c3ccc(F)cc3)OC2=O)c1 the inhibition was 11%. Work on CC(C)=NNC(=O)/C(=C/C=C/c1ccccc1)NC(=O)c1ccccc1 yielded an inhibition of 7%. Oc1ccc(Cl)cc1-c1cc(-c2ccc(Cl)cc2)n[nH]1 gave an inhibition of 0%. O=C(c1cccc(F)c1)N1CCN(C(=O)c2cccs2)CC1 was tested, and the inhibition was 7%. In the case of COc1ccc(N2C(=O)NC(=O)/C(=C\c3cc(I)c(OC)c(OC)c3)C2=O)cc1, the inhibition was 7%. O=C(/C=C/c1ccco1)Nc1nc(-c2ccc(Br)cc2)cs1 was tested, and the inhibition was 15%. COc1cc(/C=c2/sc3nc4c(C)c(C)ccc4n3c2=O)cc(OC)c1OC(C)=O gave an inhibition of 8%. With CCOc1ccccc1OCCCCOc1cc(C)ccc1Cl the inhibition was 5%. Work on CCOc1ccccc1OCCOc1ccc(C=O)cc1 yielded an inhibition of 19%. Work on O=C(N/N=C/c1ccc(Cl)c([N+](=O)[O-])c1)c1ccc(O)cc1 yielded an inhibition of 22%. In the case of O=C1NC(=O)N(Cc2ccccc2)C(=O)/C1=C/c1ccc(-c2ccc([N+](=O)[O-])cc2)o1, the inhibition was 63% (active). Cc1ccc(-c2cc(C(=O)N/N=C/c3ccc([N+](=O)[O-])cc3)[nH]n2)cc1 showed an inhibition of 24%. Work on COc1ccc(N2C(=O)/C(=C\c3c(OC)cc(OC)cc3OC)C(=O)NC2=S)cc1 yielded an inhibition of 1%. Cc1cc(OCC(=O)N2CCN(c3ccccn3)CC2)ccc1Br was tested, and the inhibition was 24%. Work on CCCC1(CCC)NC(=S)N(c2nc3ccccc3s2)N1 yielded an inhibition of 7%. With Cc1cccc(-c2nc3cc(NC(=O)Cc4ccc(Cl)cc4)ccc3o2)c1 the inhibition was 53% (active). CS(=O)(=O)N(Cc1ccc(Cl)cc1)c1ccc(C(=O)N2CCOCC2)cc1 was tested, and the inhibition was 8%. COc1ccc(C(=O)Nc2ccc(NC(=O)c3ccc(Br)cc3)cc2)cc1[N+](=O)[O-] was tested, and the inhibition was 59% (active). O=C(NC(=S)Nc1cc([N+](=O)[O-])ccc1Cl)c1cccc2ccccc12 was tested, and the inhibition was 51% (active). For CCOc1cc(C(=S)N2CCCCC2)cc(I)c1O, the inhibition was 59% (active). For O=C(Nc1ccc(OC(F)(F)F)cc1)c1cccc(OCc2ccccc2)c1, the inhibition was 0%. For CCOC(=O)COc1ccc(/C=C2\C(=O)NC(=S)N(c3ccc(OCC)cc3)C2=O)cc1OC, the inhibition was 9%. CCc1ccc(OCCN2CCOCC2)cc1 was tested, and the inhibition was 50% (active). Molecule Cc1ccc(-c2ccccc2)n1-c1ccc(O)c(C(=O)O)c1 has an inhibition of 6%. In the case of O=C(NC(=S)Nc1cccc(-c2nc3cc(Cl)ccc3o2)c1)c1ccc(F)cc1, the inhibition was 57% (active). Molecule CCC1CCc2c(sc(NC(=O)CCC(=O)O)c2C#N)C1 (centres undefined) has an inhibition of 2%. In the case of CSc1nc(SC)c2c3c(sc2n1)CN(C)CC3, the inhibition was 0%. Molecule Cc1ccc(N2C(=O)NC(=O)/C(=C\c3cccc(C(F)(F)F)c3)C2=O)cc1C has an inhibition of 5%. C=CCC(C(=O)c1ccccc1)C(=O)C(C)(C)OC (centres undefined) gave an inhibition of 7%. Molecule Oc1ccccc1-c1nc(-c2ccccc2)c(-c2cccs2)[nH]1 has an inhibition of 12%. CCc1ccccc1NC(=O)C(=O)NCCCOC gave an inhibition of 14%. Cc1ccc2c(c1)N(C(=O)c1ccccc1Br)C(C)(C)c1ssc(=S)c1-2 gave an inhibition of 33%. Work on CC1=NN(c2ccc(S(N)(=O)=O)cc2)C(=O)/C1=C\c1ccc(-c2ccc(Cl)c(C(=O)O)c2)o1 yielded an inhibition of 6%. Cc1ccc(N2C(=O)CC(Cc3ccc(Cl)cc3)C2=O)cc1C (centres undefined) was tested, and the inhibition was 5%. For CC(=O)Nc1ccc(C(=O)NCc2ccco2)cc1, the inhibition was 57% (active). Molecule CC(C)(C)c1ccc(CNc2cc(N3CCOCC3)ccc2[N+](=O)[O-])cc1 has an inhibition of 0%. Cc1cc(C)cc(OC(=O)Cn2c(=O)sc3cccc(Cl)c32)c1 showed an inhibition of 11%. Molecule O=C(NNC(=O)c1sc2ccccc2c1Cl)Nc1ccc(Cl)cc1 has an inhibition of 14%. With Cc1ccc2nc(-c3ccc(Cl)cc3)cn2c1 the inhibition was 5%. For O=C1S/C(=C/c2cccc(Br)c2)C(=O)N1c1ccccc1, the inhibition was 12%. COc1ccc(S(=O)(=O)N(Cc2ccccc2)c2ccccc2C(=O)NC(C)c2ccccc2)cc1 (centres undefined) showed an inhibition of 26%. Molecule O=C(COc1cccc(Cl)c1)N/N=C\c1ccc(O)cc1 has an inhibition of 1%. In the case of O=C(c1nn2c(C(F)(F)F)cc(-c3ccc(F)cc3)nc2c1Cl)N1CCOCC1, the inhibition was 3%. With COc1cccc(/C=C2/SC(NC(C)=O)=NC2=O)c1OC the inhibition was 8%. c1ccc(N2N=C(c3cccs3)CC2c2cccs2)cc1 (centres undefined) showed an inhibition of 6%. With COC(=O)c1ccc(-c2ccc(/C=C3\SC(=O)N(c4ccccc4)C3=O)o2)cc1 the inhibition was 57% (active). Molecule COc1cc(C2CC(=O)NC(SCc3ccccc3)=C2C#N)ccc1O (centres undefined) has an inhibition of 6%. Work on Cc1ccc(N(Cc2ccc(C(=O)N/N=C/c3cc(Br)c(C)o3)cc2)S(C)(=O)=O)cc1C yielded an inhibition of 19%. Cc1ccc2oc(-c3ccc(NC(=O)c4ccc5ccccc5c4)cc3)nc2c1 was tested, and the inhibition was 52% (active). Cc1cc(OC(C)C)c2c(-c3ccccc3)cc(=O)oc2c1 was tested, and the inhibition was 50% (active). Work on CC1=C(C(=O)OC2CCCCCC2)C(c2ccccc2)NC(=O)N1 (centres undefined) yielded an inhibition of 14%. In the case of O=C(COc1ccc(Cl)cc1)Nc1ncc(S(=O)(=O)c2ccc([N+](=O)[O-])cc2)s1, the inhibition was 12%. Work on COc1ccc(CCNC(=O)C(=O)Nc2ccccc2)cc1 yielded an inhibition of 11%. With COc1ccc(-n2nc3ccc(NC(=O)/C=C/c4ccco4)cc3n2)cc1 the inhibition was 48%. With Nc1ccc(/C=C2/SC(=S)NC2=O)cc1 the inhibition was 4%. COc1ccccc1/C=N/NC(=O)C(C)Sc1nc(C)cc(C)n1 (centres undefined) was tested, and the inhibition was 14%. For COc1ccc(-c2nc3cc(NC(=O)COc4ccc([N+](=O)[O-])cc4)ccc3o2)cc1, the inhibition was 55% (active). For CCOC(=O)c1ccc(-c2ccc(/C=C3\C(=O)N(c4ccc(S(N)(=O)=O)cc4)N=C3C)o2)cc1, the inhibition was 36%. COc1cc(OC)c(/C=C2\C(=O)NC(=S)N(c3ccc(C)cc3)C2=O)cc1Br gave an inhibition of 4%. O=C1NC(=O)N(c2cccc(F)c2)C(=O)/C1=C/c1cccn1-c1ccccc1 gave an inhibition of 24%. For Cc1ccc(-c2nc3cc(NC(=S)NC(=O)c4cccs4)ccc3o2)cc1, the inhibition was 7%. In the case of Cc1cc2nc(-c3ccc(Cl)c(NC(=O)c4cc([N+](=O)[O-])ccc4Cl)c3)oc2cc1C, the inhibition was 8%. With Cc1ccc(-n2c(/C=C3/C(=O)N(C)c4ccc(Br)cc43)nc3ccccc3c2=O)cc1 the inhibition was 2%. In the case of O=C(Nc1ccc(NC(=O)c2cccs2)cc1)c1ccccc1, the inhibition was 5%. With CCOc1ccc(OCCOCCOc2ccccc2Cl)cc1 the inhibition was 8%. In the case of O=C(Nc1ccccc1-c1nc2ccccc2[nH]1)c1ccc([N+](=O)[O-])cc1, the inhibition was 44%. With CCOc1ccc(/C=C(/C#N)c2ccc(Cl)cc2)cc1Cl the inhibition was 54% (active). With CCOC(=O)c1ccc(NC(=O)Cc2ccccc2OC)cc1 the inhibition was 8%. CCCOc1ncnc2sc3c(c12)CCCC3 was tested, and the inhibition was 12%. CCOC(=O)c1ccc2[nH]c(C)c(C/C=C(/C)Cl)c(=O)c2c1 was tested, and the inhibition was 0%. In the case of Cc1ccccc1-n1c(O)c(/C=C2\C=CC=N2)c(=O)[nH]c1=O, the inhibition was 1%. Work on O=C(/C=C/c1ccc(Cl)cc1)Nc1ccc(-c2nc3ccccc3o2)c(O)c1 yielded an inhibition of 20%. Cc1ccc(S(=O)(=O)Oc2ccc(/C=C3\SC(=S)NC3=O)cc2)cc1 was tested, and the inhibition was 29%. Molecule O=C(N/N=C/c1ccc(OC2CSC2)cc1)c1ccccc1 has an inhibition of 6%. In the case of Cc1c(NC(=O)COc2ccc(Cl)cc2Cl)cccc1[N+](=O)[O-], the inhibition was 15%. In the case of Cn1c(/C=C/c2cccc(Oc3ccccc3)c2)c([N+](=O)[O-])c(=O)n(C)c1=O, the inhibition was 54% (active). With COc1cc([N+](=O)[O-])ccc1-c1ccc(/C=C2\C(=O)N(c3ccc(S(N)(=O)=O)cc3)N=C2C)o1 the inhibition was 53% (active). O=C(O)CCC(=O)N1N=C(c2c(-c3ccccc3)c3cc(Cl)ccc3[nH]c2=O)CC1c1ccc([N+](=O)[O-])cc1 (centres undefined) showed an inhibition of 18%. In the case of CS(=O)(=O)N(CC(=O)NCCSCc1ccc(Cl)cc1)c1ccc(Cl)cc1, the inhibition was 55% (active). In the case of C=CCN(CC=C)CC(O)CN1C(=O)NC(C)(C)C1=O (centres undefined), the inhibition was 3%. With CCc1ccc(-n2nc(C)c3c(C)cc(=O)oc32)cc1 the inhibition was 7%.
